Source: PubChem BioAssay
S1P2 agonist = activates the human S1P2 receptor | O95136 | S1P2-expressing cell line, agonist reporter read-out | activation, % at 4.5 µM | 97,000 compounds, 0.46% hits | AID 729; in the data active means activation above about 16%
GALR2 blocker = blocks the human galanin receptor 2; GALR2-expressing cells, antagonist mode; 140,000 compounds, 0.39% hits; inhibition, % at 4 µM; O43603; in the data active means inhibition above about 27%;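 further: cells stimulated with galanin 1-16 at roughly its EC80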
Target sequence (O43603 whole entry, looked up): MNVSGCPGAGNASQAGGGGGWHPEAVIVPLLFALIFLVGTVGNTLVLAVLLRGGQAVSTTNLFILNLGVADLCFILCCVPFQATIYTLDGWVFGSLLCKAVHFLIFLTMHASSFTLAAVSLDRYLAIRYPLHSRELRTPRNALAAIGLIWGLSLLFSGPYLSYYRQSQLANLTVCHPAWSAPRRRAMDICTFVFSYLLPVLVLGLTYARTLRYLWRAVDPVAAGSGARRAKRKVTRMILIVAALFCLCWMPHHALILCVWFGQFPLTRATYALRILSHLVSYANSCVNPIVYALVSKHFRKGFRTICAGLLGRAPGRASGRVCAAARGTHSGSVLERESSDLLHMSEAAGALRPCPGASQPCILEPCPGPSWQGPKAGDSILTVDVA
MRP resist rev = MRP-mediated drug resistance reversal | H69AR cells + 2 uM doxorubicin, CellTiter-Glo, 72 h | differential viability (reversal), % at 10 µM | 85,000 compounds, 0.04% hits | AID 602;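 active means viability drop by adding the cancer drug above about 55%, with treated viability meeting a 40% cutoff, limit read from the data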;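 further: larger differential means the compound sensitizes cells more to doxorubicin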
MRP1 act = activates MRP-1 | 140,000 compounds, 0.61% hits | viability increase, % at 10 µM | H69AR cells + doxorubicin, viability rescue, CellTiter-Glo;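 active means viability gain under doxorubicin at or above a set limit, the compound median plus 3 SD, cut at about 4.7% in these data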;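 further: MRP-1 overexpressing cells given doxorubicin 25 µM after compound pretreatment; 18-22 h compound pretreatment then 72 h with doxorubicin before readout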
GALR2 ag = GALR2 (human) receptor agonism. AID 803. activation, % (test concentration not listed). GALR2-expressing cells, agonist activation read-out. 140,000 compounds, 0.48% hits. O43603; in the data active means activation above about 5%, passing the limit was not always enough
S1P2 blocker = blocks the human S1P2 receptor | O95136 | cell-based S1P2 antagonist assay, inhibition at 5 uM | inhibition, % at 5 µM | 97,000 compounds, 0.21% hits; in the data active means inhibition above about 45%;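 further: CRE beta-lactamase reporter cells expressing human S1P2 stimulated with S1P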
Large screens that a line does not name were inactive. An excerpt weighted towards active compounds, which were near 1.8% of everything screened.

CC(Cc1cccs1)NC(=O)Nc1ccc(Cl)c(Cl)c1 (stereo not given)	none
CCOC(=O)c1c(NC(=O)c2cccc(N3C(=O)CCC3=O)c2)sc(C)c1C	S1P2 agonist 16 (no result: MRP resist rev)
CCN(CC1COc2ccccc2O1)C(=S)Nc1ccccc1 (stereo not given)	none (no result: MRP resist rev)
CC1(C)CC(=O)C=C(Nc2ccc(C(=O)O)cc2)C1	none
Brc1ccc2[nH]c3nc(SCCN4CCOCC4)nnc3c2c1	S1P2 agonist 16 (no result: MRP1 act)
CCc1noc(C)c1C(=O)Nc1nc(-c2cc(C)ccc2C)c(C)s1	MRP1 act 5.5 (no result: MRP resist rev)
CSCCC(NC(=O)c1ccco1)C(=O)O (stereo not given)	none
COc1ccc(C2CC(C(F)(F)F)n3nc(C(N)=O)c(Cl)c3N2)cc1OC (stereo not given)	S1P2 agonist 23.6
NC(=O)C1CCN(S(=O)(=O)c2cccc(S(=O)(=O)N3CCCCC3)c2)CC1	none
c1ccc2c(c1)CCN(c1ncnc3c1[nH]c1ccccc13)C2	none (no result: S1P2 agonist, GALR2 blocker, MRP resist rev, GALR2 ag, S1P2 blocker)
O=C(Nc1nc(COc2ccccc2)cs1)c1ccccc1F	MRP1 act 5.3 (no result: S1P2 agonist, MRP resist rev, S1P2 blocker)
CC(C)CNC(=O)c1ccccc1NC(=O)CCSc1ccccc1	none (no result: S1P2 agonist, MRP resist rev, S1P2 blocker)
CCN(CC)CC(C)CNC(=O)CN1C(=O)CSc2ccc(S(=O)(=O)N3CCOCC3)cc21 (stereo not given)	none (no result: S1P2 agonist, MRP resist rev, S1P2 blocker)
COc1ccc(/C=N/NC(=O)C[n+]2ccccc2)c(OC)c1OC	none (no result: S1P2 agonist, MRP resist rev, S1P2 blocker)
O=C(NCc1cccnc1)/C(=C/c1ccc(-c2ccc(Cl)cc2)o1)S(=O)(=O)c1ccccc1	S1P2 blocker 54.3 (no result: MRP resist rev)
Cc1nc(=O)c(-c2ccccc2)c(C)n1-c1ccccc1O	none (no result: S1P2 agonist, S1P2 blocker)
CC1(c2ccc(OC(F)F)cc2)NC(=O)N(/N=C/c2c(O)ccc3ccccc23)C1=O (stereo not given)	none (no result: S1P2 agonist, MRP resist rev, S1P2 blocker)
O=C(Nc1ccc(N2CCCCC2)c(Cl)c1)c1ncn[nH]1	MRP1 act 8.8 (no result: MRP resist rev)
CCOCCCn1c(=NC(C)=O)c(C(=O)OCC)cc2c(=O)n3ccccc3nc21	S1P2 agonist 18.8, GALR2 ag 7.8
COc1cc(CNCCc2c[nH]c3ccccc23)ccc1OCc1ccc(F)cc1	none (no result: MRP resist rev)
COc1cc(NC(=O)Cn2c(=O)n(-c3cccc(C)c3)c(=O)c3c(C)c(C)sc32)cc(OC)c1	none (no result: S1P2 agonist, MRP resist rev, S1P2 blocker)
O=c1cc(-c2cccs2)oc2ccc(Cl)cc12	none
Nc1c(C(=O)NCCN2CCOCC2)c2nc3ccccc3nc2n1-c1ccccc1	none
c1ccc(N2CCN(c3nc(-c4cccs4)nc4ccccc34)CC2)cc1	MRP1 act 7.3 (no result: S1P2 agonist, MRP resist rev, S1P2 blocker)
COc1ccc(Cc2nc(C(=O)Nc3ccc(Cl)cc3)cs2)cc1	none
CCOC(=O)c1cc2c(=O)n3ccccc3nc2n(CCOC)c1=NC(=O)C(C)(C)C	S1P2 agonist 25.5, GALR2 ag 8.7
COc1ccc(-n2ncc3c(=O)n(CC(=O)N4c5ccccc5CC4C)cnc32)cc1 (stereo not given)	MRP1 act 5.9
Cn1nnnc1SCC(=O)Nc1nc(-c2ccccc2)c(-c2ccccc2)o1	MRP resist rev 60
Cc1ccc(S(=O)(=O)NNC(=O)C(O)(c2ccccc2C)c2ccccc2C)cc1	none (no result: S1P2 agonist, MRP resist rev, S1P2 blocker)
CCCCOC(=O)Nc1ccc(S(=O)(=O)Nc2ccc([N+](=O)[O-])cc2)cc1	MRP1 act 4.7 (no result: S1P2 agonist, MRP resist rev, S1P2 blocker)
CCOc1ccc2c(c1)c(N=O)c(O)n2C	MRP1 act 6.0 (no result: S1P2 agonist, MRP resist rev, S1P2 blocker)
CCOC(=O)c1cc2c(=O)n3ccccc3nc2n(CCCOC)c1=NC(=O)C(C)(C)C	S1P2 agonist 32.8, GALR2 ag 12.2
CCCn1cnc2c(sc3nc4c(cc32)CSC(C)(C)C4)c1=O	none (no result: MRP resist rev)
CCOc1ccc(/C=N/N2C(=O)C(CC(=O)Nc3ccc(F)cc3F)SC2=NC)cc1OC (stereo not given)	GALR2 ag 6.0 (no result: S1P2 agonist, MRP resist rev, S1P2 blocker)
O=C(Nc1ccc(N2CCCC2)c(Cl)c1)c1ccco1	MRP1 act 4.9 (no result: S1P2 agonist, S1P2 blocker)
CCOC(=O)c1cc2c(=O)n3ccccc3nc2n(CCCOC)c1=NC(=O)c1cccnc1	S1P2 agonist 21.7
COc1ccc(C(=O)Nc2ccc(S(=O)(=O)Nc3nccnc3OC)cc2)cc1	MRP1 act 6.2 (no result: MRP resist rev)
CCCn1c(CC)nc([N+](=O)[O-])c1S(=O)(=O)c1ccccc1	none (no result: MRP resist rev)
C=CCn1c(COc2ccc(Cl)cc2)nnc1SCC(=O)N1CC(=O)Nc2ccccc21	MRP1 act 4.7
CC(=O)N1N=C(c2ccncc2)OC12CCCC2	none
CCn1c(COc2ccc(Cl)cc2)nnc1SC1CCc2ccccc2C1=O (stereo not given)	MRP1 act 7.1 (no result: S1P2 agonist, MRP resist rev, S1P2 blocker)
